The nature of assay [1]: compounds binding Alexa647 anti-His antibody – biochemical, small-molecule microarray, 635 nm fluorescence, artefact control for SMM control protein annotation, primary screen (AID 1128).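 Also: score merges feature fluorescence with signal-to-noise for each printed compound spot.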 To be noted: higher = more signal.
The subject of assay [2] is Human papillomavirus type 1a E7 protein (residues 1-88). Nature of the assay: HPV1a E7 small-molecule binders, primary screen, biochemical, small-molecule microarray, residues 1-88, 635 nm (AID 1129). The conditions noted are these: small-molecule microarray binding, fluorescence 635 nm; higher = more signal.
Assay [3] addresses Focal adhesion kinase 1 (Homo sapiens) (UniProt Q05397). Nature of the assay: PTK2 protein binding on printed compound slides – biochemical, small-molecule microarray, 635/667 nm fluorescence, BSA, DTT, primary screen (AID 1130).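 Also: composite of spot emission at 667 nm and signal to noise over triplicate slides.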 To be noted: 635 nm fluorescence, higher = more signal.
Assay [4] deals with Fibrinogen (Alexa647-labelled). Nature of the assay: Alexa647-fibrinogen binding to printed small molecules – biochemical, small-molecule microarray, 635/667 nm fluorescence, artefact control for SMM control-protein annotation, profiling panel (AID 1131).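 Also: z-score merges 667 nm fluorescence with per-spot signal-to-noise over triplicate slides.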 To be noted: fibrinogen-A647 binding fluorescence, higher = more signal.
The target of assay [5] is Follistatin (Homo sapiens) (UniProt P19883). Nature of the assay: FST protein binding to printed compounds – biochemical, small-molecule microarray, 635/667 nm fluorescence, primary screen (AID 1132). To be noted: 635 nm fluorescence, higher = more signal.
Follistatin (Homo sapiens), sequence (P19883 whole entry, looked up): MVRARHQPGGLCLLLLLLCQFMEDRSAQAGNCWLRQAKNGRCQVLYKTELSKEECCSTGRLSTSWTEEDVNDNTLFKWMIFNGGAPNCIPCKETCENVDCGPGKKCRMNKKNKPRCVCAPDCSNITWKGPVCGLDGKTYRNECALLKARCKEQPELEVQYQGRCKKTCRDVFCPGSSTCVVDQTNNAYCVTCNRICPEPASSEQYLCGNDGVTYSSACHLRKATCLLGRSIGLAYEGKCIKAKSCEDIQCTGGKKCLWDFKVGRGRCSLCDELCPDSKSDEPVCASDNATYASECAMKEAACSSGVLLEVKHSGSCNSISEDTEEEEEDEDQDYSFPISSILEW
Assay [6] concerns the target Fibroblast growth factor 2 (Homo sapiens) (UniProt P09038). Nature of the assay: basic fibroblast growth factor binding to printed compounds – biochemical, small-molecule microarray, 635/667 nm fluorescence, primary screen (AID 1133). The conditions noted are these: FGF2, fluorescence 635/667, higher = more signal.
Assay [7] in a line: JC-1 mitochondrial potential readout, lung cancer cells – cell-based, A549, JC-1 fluorescence, basal, 24 h, 100 nL, profiling panel (AID 1138).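 Also: A549 lung adenocarcinoma cells under basal conditions with no added stimulus; test concentration not given here.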 To be noted: higher = more signal.
The test system of the next assay is Lefty1. Nature of the assay: Lefty1 protein binding to printed compounds – biochemical, small-molecule microarray, 635/667 nm fluorescence, primary screen (AID 1139). The conditions noted are these: fluorescence 635/667, higher = more signal.
Assay [8] relates to wheat germ agglutinin (Triticum aestivum), Alexa647-labelled. Nature of the assay: Alexa647-WGA lectin binding to printed small molecules – biochemical, small-molecule microarray, 635/667 nm fluorescence, artefact control for SMM control-protein annotation, profiling panel (AID 1140).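 Also: score merges 667 nm feature emission with signal to noise over triplicate slides.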 The conditions noted are these: WGA-A647 binding, 635 nm fluorescence, higher = more signal.
In assay [9] the target is Luciferin 4-monooxygenase (Photinus pyralis) (UniProt P08659). Nature of the assay: inhibition of purified Photinus pyralis luciferase – biochemical, luminescence, purified enzyme, 2006 set, primary screen (AID 1141).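 Also: cell-free assay with purified firefly luciferase at 100 ng per well in PBS; test concentration not given here.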 To be noted: purified firefly luciferase, SteadyGlo luminescence, 30 min; higher = more signal, called active from +8 up or from −8 down.
Luciferin 4-monooxygenase (Photinus pyralis), sequence (P08659 whole entry, looked up): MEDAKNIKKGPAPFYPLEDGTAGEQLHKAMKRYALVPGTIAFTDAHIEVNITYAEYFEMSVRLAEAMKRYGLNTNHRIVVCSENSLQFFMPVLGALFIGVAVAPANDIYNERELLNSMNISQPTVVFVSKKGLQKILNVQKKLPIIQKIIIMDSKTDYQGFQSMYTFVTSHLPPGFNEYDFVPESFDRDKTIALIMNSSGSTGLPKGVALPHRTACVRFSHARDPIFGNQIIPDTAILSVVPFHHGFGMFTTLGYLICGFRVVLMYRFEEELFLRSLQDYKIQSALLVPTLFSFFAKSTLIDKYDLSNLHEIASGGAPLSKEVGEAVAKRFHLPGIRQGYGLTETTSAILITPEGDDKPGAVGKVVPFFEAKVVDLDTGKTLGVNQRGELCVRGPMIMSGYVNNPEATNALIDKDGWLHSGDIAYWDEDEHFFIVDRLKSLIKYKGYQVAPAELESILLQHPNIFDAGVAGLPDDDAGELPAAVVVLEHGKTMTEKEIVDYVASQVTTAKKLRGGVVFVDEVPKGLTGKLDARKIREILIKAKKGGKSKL
Assay [10] concerns Wnt5a (protein binding on small-molecule microarray). Nature of the assay: small molecules binding Wnt5a protein – biophysical, small-molecule microarray, 635/667 nm fluorescence, primary screen (AID 1142).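 Also: fluorescence read at 667 nm with signal to noise per printed feature.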 To be noted: 635 nm fluorescence, higher = more signal.
Assay [11] is described as follows: ATP-based viability of Huh7 replicon cells – cell-based, CellTiter-Glo luminescence, basal, 48 h, cytotoxicity control for HCV replication inhibitor project, primary screen (AID 1143).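 Also: Huh7 hepatoma cells carrying a hepatitis C replication reporter with no stimulus; test concentration not given here.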 The conditions noted are these: higher = more signal, called active from +8 up or from −8 down. (A replicon is a self-replicating genome or part of one, used to study replication in cells.)

Assay [12] is described as follows: Pseudomonas biofilm growth suppression – PAO1 strain, BacTiter-Glo luminescence, LB-PBS, primary screen (AID 1144). The conditions noted are these: P. aeruginosa PAO1 biofilm, 12 h, higher = more signal.
Assay [13] is described as follows: basal CRE-LacZ reporter activity in PC12 – cell-based, unstimulated, primary screen (AID 1145). To be noted: no forskolin, luminescence, 4.5 h, higher = more signal, called active from +8 up or from −8 down.
The nature of assay [14]: forskolin-driven CRE-LacZ activity in PC12 – cell-based, CRE-LacZ reporter, forskolin-stimulated, primary screen (AID 1146).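 Also: PC12 cells with 6xCRE LacZ reporter stimulated by forskolin 10 µM; beta-galactosidase reporter signal reflecting CREB driven transcription.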 To be noted: luminescence, 4.5 h, higher = more signal, called active from +8 up or from −8 down.
For assay [15], the target named is Streptavidin (Streptomyces avidinii) (UniProt P22629). Nature of the assay: compounds binding control protein streptavidin – biophysical, small-molecule microarray, 635/667 nm fluorescence, artefact control for SMM compound annotation, primary screen (AID 1147).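 Also: signal reflects streptavidin binding to arrayed compounds as a control protein.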 To be noted: higher = more signal.
Streptavidin (Streptomyces avidinii), sequence (P22629 whole entry, looked up): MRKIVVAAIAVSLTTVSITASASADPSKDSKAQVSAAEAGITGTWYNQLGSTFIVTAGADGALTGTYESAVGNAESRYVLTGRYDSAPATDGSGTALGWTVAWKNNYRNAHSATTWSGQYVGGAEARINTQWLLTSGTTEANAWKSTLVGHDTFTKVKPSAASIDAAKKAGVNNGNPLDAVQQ
Assay [16] can be described thus: probe aInhba binding on compound microarray – biochemical, small-molecule microarray, 635/667 nm fluorescence, primary screen (AID 1148).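 Also: score merges 667nm spot fluorescence with signal-to-noise for antibody binding to printed compounds.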 To be noted: higher = more signal.
In assay [17] the target is Torsin-1A (Homo sapiens) (UniProt O14656). Nature of the assay: TOR1A wild-type binding on microarray – cell lysate, small-molecule microarray, lysate, 635/667 nm, primary screen (AID 1149). The conditions noted are these: COS7 hTOR1A-WT lysate, 635 nm fluorescence, higher = more signal.
Torsin-1A (Homo sapiens), sequence (O14656 whole entry, looked up): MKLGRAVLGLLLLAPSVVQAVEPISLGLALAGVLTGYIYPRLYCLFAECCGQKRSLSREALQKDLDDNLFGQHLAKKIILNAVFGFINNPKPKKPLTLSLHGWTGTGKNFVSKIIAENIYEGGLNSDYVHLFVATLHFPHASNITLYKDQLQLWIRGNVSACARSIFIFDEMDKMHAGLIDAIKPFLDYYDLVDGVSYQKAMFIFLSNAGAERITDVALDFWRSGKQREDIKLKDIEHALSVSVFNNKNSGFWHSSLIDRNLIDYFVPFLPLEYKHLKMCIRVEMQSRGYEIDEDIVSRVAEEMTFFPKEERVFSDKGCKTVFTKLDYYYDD
Assay [18] has the same target. Nature of the assay: torsin A mutant lysate binding on microarrays – cell lysate, small-molecule microarray, COS7 lysate, 635/667 nm fluorescence, primary screen (AID 1150).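 Also: score pools 667 nm emission and signal to noise measuring lysate protein binding.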 The conditions noted are these: COS7 hTOR1A mutant lysate, 635 nm fluorescence, higher = more signal.
For assay [19], the system named is Sonic hedgehog protein (Shh). Nature of the assay: Sonic hedgehog microarray binding compounds – biochemical, small-molecule microarray, 635/667 nm fluorescence, primary screen (AID 1151).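 Also: Shh protein binding to compounds spotted on small-molecule microarray slides; score combines spot fluorescence intensity with signal-to-noise across triplicate slides.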 The conditions noted are these: 635 nm fluorescence, higher = more signal.

The source made the active and inactive calls. Unless noted, no rule for the calls is given here.

Focal adhesion kinase 1 (Homo sapiens), sequence (Q05397 whole entry, looked up): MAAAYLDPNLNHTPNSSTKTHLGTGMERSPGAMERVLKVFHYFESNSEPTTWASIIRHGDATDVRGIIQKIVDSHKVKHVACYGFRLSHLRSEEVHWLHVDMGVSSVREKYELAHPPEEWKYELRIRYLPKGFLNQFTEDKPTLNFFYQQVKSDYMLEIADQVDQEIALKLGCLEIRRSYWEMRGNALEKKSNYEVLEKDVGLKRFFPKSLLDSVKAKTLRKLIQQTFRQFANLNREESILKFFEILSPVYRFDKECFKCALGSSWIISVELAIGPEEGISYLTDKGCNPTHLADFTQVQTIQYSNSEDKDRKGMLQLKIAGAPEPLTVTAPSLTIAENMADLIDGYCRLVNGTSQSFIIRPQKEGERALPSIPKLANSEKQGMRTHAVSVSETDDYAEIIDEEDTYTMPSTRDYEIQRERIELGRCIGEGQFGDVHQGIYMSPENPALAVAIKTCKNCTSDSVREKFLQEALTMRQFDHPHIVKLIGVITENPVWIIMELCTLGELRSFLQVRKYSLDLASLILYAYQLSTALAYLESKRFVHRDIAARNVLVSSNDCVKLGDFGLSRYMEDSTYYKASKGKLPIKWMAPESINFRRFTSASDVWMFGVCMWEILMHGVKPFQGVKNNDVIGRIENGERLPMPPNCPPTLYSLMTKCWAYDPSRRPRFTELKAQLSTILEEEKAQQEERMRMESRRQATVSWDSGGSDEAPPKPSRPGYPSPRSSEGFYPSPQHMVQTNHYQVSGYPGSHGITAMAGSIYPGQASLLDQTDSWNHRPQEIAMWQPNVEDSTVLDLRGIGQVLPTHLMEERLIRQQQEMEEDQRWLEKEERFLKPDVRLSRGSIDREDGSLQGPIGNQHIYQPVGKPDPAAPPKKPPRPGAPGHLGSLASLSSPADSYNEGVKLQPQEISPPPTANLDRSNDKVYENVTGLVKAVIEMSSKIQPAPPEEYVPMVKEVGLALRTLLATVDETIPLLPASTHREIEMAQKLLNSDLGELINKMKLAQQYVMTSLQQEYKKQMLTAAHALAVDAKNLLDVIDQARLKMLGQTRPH
Fibroblast growth factor 2 (Homo sapiens), sequence (P09038 whole entry, looked up): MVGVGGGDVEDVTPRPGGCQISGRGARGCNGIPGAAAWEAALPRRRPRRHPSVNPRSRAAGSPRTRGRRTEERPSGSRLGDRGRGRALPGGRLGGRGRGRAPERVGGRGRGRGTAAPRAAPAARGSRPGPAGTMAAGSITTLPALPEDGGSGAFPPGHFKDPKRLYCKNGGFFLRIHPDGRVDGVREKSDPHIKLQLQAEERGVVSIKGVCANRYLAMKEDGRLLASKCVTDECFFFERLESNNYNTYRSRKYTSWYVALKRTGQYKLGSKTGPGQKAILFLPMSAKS

As for `COCCOC(=O)N1C(=O)[C@@]2(c3cc(C#CCCO)ccc31)[C@H](c1ccc(O)cc1)N1[C@H](c3ccccc3)[C@H](c3ccccc3)OC(=O)[C@H]1[C@@H]2C(=O)N1CCc2cc(OC)c(OC)cc2C1`, the composite z-score in assay [1] came to 0.432; in assay [2] it was 1.25; in assay [3], 0.514; in assay [4], 0.81; in assay [5], 1.36; in assay [6], 1.59. Also, the composite z-score is 1.36 in the assay with Lefty1; 1.03 in assay [8]; 0.565 in assay [10]; 0.354 in [15]; 0.628 in assay [16]; 1.07 with Torsin-1A (Homo sapiens) [17]. Moreover, the composite z-score in the assay with Torsin-1A (Homo sapiens) [18] came to 0.761; in assay [19], 1.32. The z-score in assay [7] is 0.257; in assay [9], 0.298 (inactive); in [11] it was 0.0501 (inactive); in assay [12], -0.883 (inactive); in assay [13] it was -0.0647 (inactive); in [14] it was -1.05 (inactive).

In the case of `O=C1O[C@H](c2ccccc2)[C@H](c2ccccc2)N2[C@H]1[C@@H](C(=O)NC[C@H](O)c1ccccc1)[C@]1(C(=O)Nc3ccc(C#CCCO)cc31)[C@H]2c1ccccc1OCCO`, the composite z-score stood at 1.6 in assay [1]; 1.18 in [2]; 0.746 in assay [3]; 0.812 in assay [4]; 1.1 in assay [5]; 0.419 in assay [6]. Moreover, the composite z-score in the assay on Lefty1 is 1.39; in [8], 0.593; in assay [10], -0.24; in assay [15], -0.0243; in [16] it was 0.0633; with Torsin-1A (Homo sapiens) [17], 0.898. For the same molecule, the composite z-score was 1.01 with Torsin-1A (Homo sapiens) [18] and 1.97 in [19]. Further, the z-score in assay [7] was -0.223; in [9], 0.597 (inactive); in assay [11], -1.9 (inactive); in [12] it was -0.491 (inactive); in [13], -0.141 (inactive); in [14], -0.27 (inactive).

As to `O=C1C2C=CC(C(O)C(c3ccccc3)c3ccccc3)N(Nc3ccccc3)C2C(=O)N1c1ccccc1` (stereo not given), the composite z-score in assay [1] came to 0.59; in assay [2], 1.28; in [3], 0.175; in assay [4], 1.03; in assay [5] it was 1.29; in assay [6], 0.472. Further, the composite z-score with Lefty1 amounted to 0.707; in [8] it was 0.882; in assay [10] it was 0.422; in assay [15], 0.828; in assay [16] it was 0.271; with Torsin-1A (Homo sapiens) [17] it was 0.616. For the same molecule, the figures for the composite z-score (in the assay with Torsin-1A (Homo sapiens) [18]; in [19]) were 0.984 and 0.734, respectively. Moreover, the z-score is 0.0105 in assay [7]; -1.05 (inactive) in assay [9]; -0.374 (inactive) in assay [11]; -1.06 (inactive) in assay [12]; 0.629 (inactive) in assay [13]; -0.222 (inactive) in [14].

On to `O=C1N(CCS(=O)(=O)c2ccccc2)c2ccccc2[C@@H]2OC(c3ccc(OCCCO)cc3)=N[C@]12CCS(=O)(=O)c1ccccc1`, for which the composite z-score in assay [1] was determined as 0.7; in assay [2], 1.2; in assay [3] it was 0.575; in assay [4] it was 0.922; in [5], 1.38; in [6], 1.5. Further, the composite z-score in the assay on Lefty1 came to 0.553; in assay [8], 0.465; in [10], 0.277; in assay [15] it was 1.12; in assay [16], 0.103; with Torsin-1A (Homo sapiens) [17], 0.741. For the same molecule, the values for the composite z-score (with Torsin-1A (Homo sapiens) [18]; in assay [19]) were 1.43 and 1.3, respectively. Besides, the z-score is -1.59 in assay [7]; -3.78 (inactive) in assay [9]; -1.35 (inactive) in assay [11]; 0.647 (inactive) in assay [12]; 2.41 (inactive) in [13]; 0.103 (inactive) in assay [14].
